This note sets out measurements from PubChem BioAssay (EPA / NIEHS).

Results filed as inconclusive are left out. Active and inactive are the calls of the source. The calls were made as follows, unless noted: active = hit-call score of the fitted dose curve at least 0.9, where 1 is the maximum; inconclusive = response in the unintended direction; inactive = score below 0.9.

A short description of assay [1]: ATG_TAL_CIS: Attagene CIS-FACTORIAL HepG2 Assay for human TAL Basal Promoter (AID 2282966; active = hit-call score of the fitted dose curve at least 0.9, where 1 is the maximum; inactive = score below 0.9;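 also: background control endpoint measuring basal TAL promoter reporter mRNA not a specific factor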). Particulars: HepG2 Attagene cis-factorial TAL promoter reporter; actives raise or lower the signal. In short, it runs like this:
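Steps: transfect HepG2 with multiple reporter transcription units; dose 24 h; isolate RNA, reverse-transcribe, PCR-amplify, label with 6-FAM, digest with HpaI; resolve by capillary electrophoresis. Bidirectional fitting against DMSO baseline.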

A short description of assay [2]: ATG_TGFb_CIS: Attagene CIS-FACTORIAL HepG2 Assay for human Transforming Growth Factor (TGF) (AID 2282967; active = hit-call score of the fitted dose curve at least 0.9, where 1 is the maximum; inactive = score below 0.9). Particulars: HepG2 Attagene CIS TGFb reporter, mRNA transcription; actives raise or lower the signal. In short, it runs like this: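 Liver HepG2 line, cis-factorial reporter panel, 24 h dosing. Quantitation: RT-PCR products labeled with 6-FAM, cut with HpaI, resolved by capillary electrophoresis; DMSO-referenced bidirectional analysis.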

Assay [3] in a line: ATG_VDRE_CIS: Attagene CIS-FACTORIAL HepG2 Assay for human Vitamin D Receptor Element (VDRE) (AID 2282968; active = hit-call score of the fitted dose curve at least 0.9, where 1 is the maximum; inactive = score below 0.9). Particulars: HepG2 VDRE cis-reporter transcription, actives raise or lower the signal. In short, it runs like this:
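Transiently transfected HepG2 cells carrying cis-regulated reporter transcription units were exposed for 24 h. Reporter mRNA was measured by RT-PCR with fluorescent labelling and capillary electrophoresis, and fitted in both directions against DMSO.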

The target of assay [4] is Nuclear receptor subfamily 1 group I member 3 (Homo sapiens) (UniProt Q14994). The experiment in a line: ATG_CAR_TRANS: Attagene TRANS-FACTORIAL HepG2 Assay for human Constitutive Androstane Receptor (CAR) (AID 2282969).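 Also: activators raise reporter mRNA above DMSO so AC50 marks induction.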 Particulars: HepG2 Attagene TRANS-FACTORIAL CAR reporter. In short, it runs like this: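 HepG2 cells transiently transfected with GAL4-UAS reporter units; TRANS format reads activity of exogenous chimeric NR-Gal4 protein. After 24 h dosing, reporter mRNA quantified by RT-PCR, 6-FAM labelling and capillary electrophoresis; gain of signal fitted against DMSO.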
Sequence of Nuclear receptor subfamily 1 group I member 3 (Homo sapiens) (Q14994 whole entry, looked up, the tested form may be a part): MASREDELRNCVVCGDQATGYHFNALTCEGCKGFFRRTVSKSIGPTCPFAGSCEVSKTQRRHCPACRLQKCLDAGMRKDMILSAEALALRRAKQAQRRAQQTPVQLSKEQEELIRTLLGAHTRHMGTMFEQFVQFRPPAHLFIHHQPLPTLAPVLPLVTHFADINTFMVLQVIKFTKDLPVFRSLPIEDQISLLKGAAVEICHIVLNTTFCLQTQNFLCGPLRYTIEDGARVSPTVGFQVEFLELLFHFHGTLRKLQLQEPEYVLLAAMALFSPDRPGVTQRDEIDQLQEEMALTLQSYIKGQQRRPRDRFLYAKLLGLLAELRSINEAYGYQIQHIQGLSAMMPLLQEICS

Assay [5] has as its target X-box-binding protein 1 (Homo sapiens) (UniProt P17861). The experiment in a line: ATG_Xbp1_CIS: Attagene CIS-FACTORIAL HepG2 Assay for human X-box Binding Protein 1 (XBP1) (AID 2282972; active = hit-call score of the fitted dose curve at least 0.9, where 1 is the maximum; inactive = score below 0.9). The conditions noted are these: HepG2 XBP1 cis-element reporter, Attagene multiplex; actives raise or lower the signal. The method, boiled down:
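HepG2, transient MRTU transfection (cis-promoter driven), 24 h compound exposure. Total RNA → oligo(dT) RT → PCR → 6-FAM labeling → HpaI cut → CE. Bidirectional fit vs DMSO.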

Assay [6] deals with Glucocorticoid receptor (Homo sapiens) (UniProt P04150). The experiment in a line: ATG_GR_TRANS: Attagene TRANS-FACTORIAL HepG2 Assay for human Glucocorticoid Receptor (GR) (AID 2282978).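 Also: activators score as hits since higher reporter transcript over DMSO is fitted.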 Particulars: HepG2 Attagene TRANS GR reporter, mRNA transcription. In short, it runs like this: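 Measurement of GAL4-UAS-driven reporter mRNA in human HepG2 liver cells 24 h post-dosing, using RT-PCR with fluorescent labelling and capillary electrophoresis; the transfected constructs report exogenous NR-GAL4 chimera activity, fitted upward against DMSO.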
Sequence of Glucocorticoid receptor (Homo sapiens) (P04150 whole entry, looked up, the tested form may be a part): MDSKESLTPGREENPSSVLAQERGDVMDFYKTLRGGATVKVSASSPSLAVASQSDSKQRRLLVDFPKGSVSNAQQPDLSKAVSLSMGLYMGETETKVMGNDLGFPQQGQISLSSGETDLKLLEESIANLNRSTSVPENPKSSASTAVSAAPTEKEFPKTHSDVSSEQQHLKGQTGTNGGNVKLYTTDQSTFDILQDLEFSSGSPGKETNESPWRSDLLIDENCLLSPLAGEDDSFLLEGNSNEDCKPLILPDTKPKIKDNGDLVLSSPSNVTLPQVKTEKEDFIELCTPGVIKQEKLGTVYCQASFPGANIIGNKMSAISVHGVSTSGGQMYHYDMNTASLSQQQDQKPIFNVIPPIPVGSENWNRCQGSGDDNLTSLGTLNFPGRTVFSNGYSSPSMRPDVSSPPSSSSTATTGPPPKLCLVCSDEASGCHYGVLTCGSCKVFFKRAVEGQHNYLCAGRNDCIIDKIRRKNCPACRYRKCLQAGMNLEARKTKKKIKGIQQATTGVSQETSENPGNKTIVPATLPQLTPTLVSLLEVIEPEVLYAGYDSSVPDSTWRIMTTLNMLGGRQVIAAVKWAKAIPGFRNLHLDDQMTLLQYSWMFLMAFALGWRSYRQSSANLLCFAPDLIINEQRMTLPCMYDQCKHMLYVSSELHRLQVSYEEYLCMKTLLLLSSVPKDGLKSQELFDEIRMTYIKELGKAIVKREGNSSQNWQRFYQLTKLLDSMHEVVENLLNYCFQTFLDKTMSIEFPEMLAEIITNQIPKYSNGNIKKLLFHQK

Assay [7] addresses Bile acid receptor (Homo sapiens) (UniProt Q96RI1). In words: ATG_FXR_TRANS: Attagene TRANS-FACTORIAL HepG2 Assay for Farnesoid X Receptor (FXR) (AID 2282979).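 Also: hits raise reporter mRNA above DMSO so AC50 marks FXR activation.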 The conditions noted are these: HepG2 Attagene TRANS FXR-GAL4 reporter transcription. The method, boiled down:
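After 24 h chemical treatment of transfected HepG2 cells, GAL4-UAS reporter transcripts driven by an exogenous FXR-GAL4 fusion were measured by RT-PCR and capillary electrophoresis. Increases over DMSO were fitted.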

Assay [8] concerns the target Oxysterols receptor LXR-alpha (Homo sapiens) (UniProt Q13133). The experiment in a line: ATG_LXRa_TRANS: Attagene TRANS-FACTORIAL HepG2 Assay for human Liver X Receptor alpha (LXRa) (AID 2282980). The conditions noted are these: HepG2 Attagene TRANS reporter, LXRa transactivation. In short, it runs like this:
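In this multiplexed TRANS system, compounds act on HepG2 cells carrying GAL4-UAS reporter units and a receptor-GAL4 fusion for 24 h. Induced reporter RNA is amplified, fluorescently labelled and sized by capillary electrophoresis, with DMSO as baseline.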

In assay [9] the target is Hepatocyte nuclear factor 4-alpha (Homo sapiens) (UniProt P41235). In words: ATG_HNF4a_TRANS: Attagene TRANS-FACTORIAL HepG2 Assay for human Hepatocyte Nuclear Factor 4 alpha (HNF4a) (AID 2282982). The conditions noted are these: HepG2 HNF4a transactivation reporter, mRNA readout. In short, it runs like this: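 HepG2 cells transiently transfected with HNF4a-Gal4 chimera and GAL4-UAS reporter units, dosed for 24 h. Reporter mRNA measured by RT-PCR, fluorescent primer extension and capillary electrophoresis; gain-of-signal fitted relative to DMSO.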

Assay [10] can be described thus: ATG_M_06_TRANS: Attagene TRANS-FACTORIAL HepG2 Assay for M06 Transcription Factor (Internal Marker) (AID 2282983).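 Also: reporter transcript level by RT-PCR then capillary electrophoresis fluorescence.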 The conditions noted are these: HepG2 Attagene TRANS M06 internal marker reporter. In short, it runs like this: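 Internal-marker background readout from a multiplexed TRANS reporter system in HepG2; 24 h dosing; mRNA induction quantified by RT-PCR plus capillary electrophoresis fluorescence; DMSO as negative control and baseline.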

Assay [11] has as its target Transcriptional activator Myb (Homo sapiens) (UniProt P10242). The experiment in a line: ATG_Myb_CIS: Attagene CIS-FACTORIAL HepG2 Assay for human Myeloblastosis (Myb) Proto-Oncogene Transcription Factor (AID 2282986; active = hit-call score of the fitted dose curve at least 0.9, where 1 is the maximum; inactive = score below 0.9). The conditions noted are these: HepG2 Attagene CIS-FACTORIAL Myb reporter transcription; actives raise or lower the signal. The method, boiled down: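 Fluorescence signals from capillary electrophoresis of RT-PCR-amplified reporter cDNA give the read-out. Cells: HepG2 transfected with multiple cis-regulated reporter units. Exposure lasts 24 hours; DMSO defines baseline for gain or loss of signal.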

The target of assay [12] is Nuclear respiratory factor 1 (Homo sapiens) (UniProt Q16656). In words: ATG_NRF1_CIS: Attagene CIS-FACTORIAL HepG2 Assay for human Nuclear Respiratory Factor 1 (NRF1) Orphan Gene (AID 2282987; active = hit-call score of the fitted dose curve at least 0.9, where 1 is the maximum; inactive = score below 0.9). The conditions noted are these: HepG2 NRF1 cis-element reporter, Attagene multiplex; actives raise or lower the signal. The method, boiled down: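 Transcriptional reporter readout, one component of a 52-endpoint multiplexed HepG2 panel. Exposure 24 h; mRNA detected via RT-PCR and fluorescent capillary electrophoresis; fitting in both directions against DMSO.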
Sequence of Nuclear respiratory factor 1 (Homo sapiens) (Q16656 whole entry, looked up): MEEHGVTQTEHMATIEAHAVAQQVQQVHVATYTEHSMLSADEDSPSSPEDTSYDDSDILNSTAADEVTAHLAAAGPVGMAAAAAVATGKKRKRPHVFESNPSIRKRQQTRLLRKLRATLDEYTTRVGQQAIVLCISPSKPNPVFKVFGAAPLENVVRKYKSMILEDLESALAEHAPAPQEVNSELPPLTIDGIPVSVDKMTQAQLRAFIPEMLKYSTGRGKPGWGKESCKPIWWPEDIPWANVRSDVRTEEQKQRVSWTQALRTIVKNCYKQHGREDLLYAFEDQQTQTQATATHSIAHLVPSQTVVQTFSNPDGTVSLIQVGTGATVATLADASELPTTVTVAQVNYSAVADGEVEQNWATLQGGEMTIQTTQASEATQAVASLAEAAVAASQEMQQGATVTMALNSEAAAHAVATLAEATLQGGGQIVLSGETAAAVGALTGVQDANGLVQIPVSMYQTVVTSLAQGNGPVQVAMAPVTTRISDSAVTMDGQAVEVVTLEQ

Assay [13] can be described thus: ATG_M_19_TRANS: Attagene TRANS-FACTORIAL HepG2 Assay for M19 Transcription Factor (Internal Marker) (AID 2282974). The conditions noted are these: HepG2 Attagene TRANS-FACTORIAL M19 internal marker reporter. In short, it runs like this:
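Measured here: internal-marker reporter transcript from HepG2 cells transfected with MRTUs, harvested at 24 h. cDNA PCR products were 6-FAM labelled by primer extension, cut with HpaI for 2 h at 37 C, and resolved by CE.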

A short description of assay [14]: ATG_GAL4_TRANS: Attagene TRANS-FACTORIAL HepG2 Assay for GAL4 (Internal Marker) (AID 2282976). The conditions noted are these: HepG2 Attagene TRANS GAL4 internal marker reporter. The method, boiled down: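 Liver HepG2 line bearing multiplexed GAL4-UAS reporter constructs; 24 h chemical treatment. Transcripts were quantified as fluorescent fragments on capillary electrophoresis after RT-PCR and HpaI cut, with activity fitted upward from DMSO.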

Assay [15] deals with Estrogen-related receptor gamma (Homo sapiens) (UniProt P62508). In words: ATG_ERRg_TRANS: Attagene TRANS-FACTORIAL HepG2 Assay for human Estrogen-Related Receptor gamma (ERRg) (AID 2282977).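 Also: hits increase reporter signal over DMSO so potencies reflect activators.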 The conditions noted are these: HepG2 Attagene TRANS reporter, ERRg transactivation. The method, boiled down:
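HepG2 cells transiently transfected with multiplexed GAL4-UAS reporter units driven by chimeric NR-Gal4 proteins; 24 h exposure. Reporter mRNA quantified by RT-PCR, fluorescent labelling, HpaI digestion and capillary electrophoresis; gain of signal vs DMSO.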

Assay [16] concerns the target Oxysterols receptor LXR-beta (Homo sapiens) (UniProt P55055). In words: ATG_LXRb_TRANS: Attagene TRANS-FACTORIAL HepG2 Assay for human Liver X Receptor beta (LXRb) (AID 2282981). The conditions noted are these: HepG2 Attagene TRANS GAL4-LXRb reporter, mRNA. The method, boiled down:
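HepG2 cells transiently transfected with GAL4-UAS reporter units for chimeric NR-Gal4 proteins, dosed for 24 h. Reporter transcripts measured by RT-PCR and capillary electrophoresis; gain-of-signal fitting relative to DMSO.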

A short description of assay [17]: ATG_M_32_TRANS: Attagene TRANS-FACTORIAL HepG2 Assay for M32 Transcription Factor (Internal Marker) (AID 2282984).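 Also: transcript level of a background control reporter unit measured by RT-PCR and capillary electrophoresis.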 The conditions noted are these: HepG2 Attagene TRANS M32 internal marker reporter. In short, it runs like this: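 HepG2 cells transiently transfected with GAL4-UAS reporter units, dosed for 24 hours. Reporter mRNA quantified by RT-PCR, 6-FAM labelling, HpaI digestion and capillary electrophoresis; internal-marker signal fitted upward relative to DMSO.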

Assay [18] deals with Estrogen receptor (Homo sapiens) (UniProt P03372). The experiment in a line: ATG_ERa_TRANS: Attagene TRANS-FACTORIAL HepG2 Assay for human Estrogen Receptor alpha (ERa) (AID 2282970). Particulars: HepG2 Attagene TRANS ERa GAL4 reporter, mRNA. The method, boiled down: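 Multiplexed cell-based reporter format in HepG2: chimeric ERa-Gal4 protein drives GAL4-UAS reporter transcription. Fluorescent reporter mRNA quantified by capillary electrophoresis 24 hours after dosing; endpoint fitted as signal gain against DMSO.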

Assay [19] concerns the target Steroid hormone receptor ERR1 (Homo sapiens) (UniProt P11474). The experiment in a line: ATG_ERRa_TRANS: Attagene TRANS-FACTORIAL HepG2 Assay for human Estrogen-Related Receptor alpha (ERRa) (AID 2282971). The conditions noted are these: HepG2 Attagene TRANS reporter, ERRa transactivation. In short, it runs like this:
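Signal gain relative to DMSO for an ERRa-Gal4 chimeric receptor, read as reporter mRNA by RT-PCR/capillary electrophoresis. Human HepG2 liver cells, transient multiplex reporter transfection, 24 h chemical exposure.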

Assay [20] addresses Nuclear receptor subfamily 4 group A member 2 (Homo sapiens) (UniProt P43354). In words: ATG_NURR1_TRANS: Attagene TRANS-FACTORIAL HepG2 Assay for human Nuclear Receptor Related Protein 1 (NURR1) (AID 2282985). The conditions noted are these: HepG2 Attagene TRANS reporter, mRNA readout. In short, it runs like this:
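HepG2 cells transiently transfected with NURR1-Gal4 chimera and GAL4-UAS reporter units; after 24 hr compound exposure, reporter mRNA quantified by RT-PCR and capillary electrophoresis; gain of signal fitted against DMSO.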

Sequence of Nuclear receptor subfamily 4 group A member 2 (Homo sapiens) (P43354 whole entry, looked up, the tested form may be a part): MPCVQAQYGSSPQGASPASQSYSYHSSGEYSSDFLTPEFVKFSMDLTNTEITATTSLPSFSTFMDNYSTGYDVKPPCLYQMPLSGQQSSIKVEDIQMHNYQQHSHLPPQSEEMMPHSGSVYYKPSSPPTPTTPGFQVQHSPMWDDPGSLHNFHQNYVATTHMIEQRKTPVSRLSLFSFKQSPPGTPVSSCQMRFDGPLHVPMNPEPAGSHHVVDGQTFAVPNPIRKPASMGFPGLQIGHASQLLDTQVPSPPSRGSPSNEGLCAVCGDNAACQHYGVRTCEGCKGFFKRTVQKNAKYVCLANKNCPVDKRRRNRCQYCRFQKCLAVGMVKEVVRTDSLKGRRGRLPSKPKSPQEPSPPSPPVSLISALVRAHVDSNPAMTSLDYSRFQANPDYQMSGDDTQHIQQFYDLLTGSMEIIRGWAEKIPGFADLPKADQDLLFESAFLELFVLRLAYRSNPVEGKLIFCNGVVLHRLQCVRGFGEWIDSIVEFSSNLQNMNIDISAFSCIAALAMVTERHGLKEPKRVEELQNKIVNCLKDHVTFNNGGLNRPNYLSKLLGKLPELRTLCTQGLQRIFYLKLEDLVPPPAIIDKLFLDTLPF
Sequence of Bile acid receptor (Homo sapiens) (Q96RI1 whole entry, looked up, the tested form may be a part): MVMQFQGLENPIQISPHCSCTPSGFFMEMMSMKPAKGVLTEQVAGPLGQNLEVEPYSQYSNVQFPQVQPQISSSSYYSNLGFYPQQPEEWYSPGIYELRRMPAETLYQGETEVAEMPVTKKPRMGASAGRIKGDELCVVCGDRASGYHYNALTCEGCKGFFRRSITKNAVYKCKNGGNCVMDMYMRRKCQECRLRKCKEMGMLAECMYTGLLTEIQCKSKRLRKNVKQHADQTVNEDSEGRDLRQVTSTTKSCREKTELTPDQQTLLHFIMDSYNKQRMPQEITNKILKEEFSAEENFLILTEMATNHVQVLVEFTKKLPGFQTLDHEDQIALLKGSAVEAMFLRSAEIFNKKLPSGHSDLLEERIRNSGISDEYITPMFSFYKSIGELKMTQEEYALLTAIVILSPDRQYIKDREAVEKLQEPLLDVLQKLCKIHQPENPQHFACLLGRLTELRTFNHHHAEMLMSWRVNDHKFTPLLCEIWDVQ
Sequence of Transcriptional activator Myb (Homo sapiens) (P10242 whole entry, looked up): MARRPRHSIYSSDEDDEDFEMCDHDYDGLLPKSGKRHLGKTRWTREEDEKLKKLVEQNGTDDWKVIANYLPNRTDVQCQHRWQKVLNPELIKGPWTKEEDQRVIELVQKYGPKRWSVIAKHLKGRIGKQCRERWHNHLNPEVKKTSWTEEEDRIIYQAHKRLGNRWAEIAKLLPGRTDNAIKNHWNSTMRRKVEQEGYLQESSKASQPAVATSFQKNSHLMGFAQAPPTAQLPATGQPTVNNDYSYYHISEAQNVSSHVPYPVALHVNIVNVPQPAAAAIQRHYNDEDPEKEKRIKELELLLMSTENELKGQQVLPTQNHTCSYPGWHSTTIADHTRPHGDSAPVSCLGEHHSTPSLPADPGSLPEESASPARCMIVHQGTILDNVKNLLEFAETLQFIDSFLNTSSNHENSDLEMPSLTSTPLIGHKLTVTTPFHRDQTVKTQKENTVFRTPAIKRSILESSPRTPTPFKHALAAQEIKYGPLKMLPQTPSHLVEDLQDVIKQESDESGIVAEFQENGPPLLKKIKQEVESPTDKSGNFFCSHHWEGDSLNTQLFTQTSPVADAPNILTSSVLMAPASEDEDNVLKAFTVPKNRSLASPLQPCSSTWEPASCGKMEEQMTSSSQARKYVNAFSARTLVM
Sequence of Oxysterols receptor LXR-alpha (Homo sapiens) (Q13133 whole entry, looked up, the tested form may be a part): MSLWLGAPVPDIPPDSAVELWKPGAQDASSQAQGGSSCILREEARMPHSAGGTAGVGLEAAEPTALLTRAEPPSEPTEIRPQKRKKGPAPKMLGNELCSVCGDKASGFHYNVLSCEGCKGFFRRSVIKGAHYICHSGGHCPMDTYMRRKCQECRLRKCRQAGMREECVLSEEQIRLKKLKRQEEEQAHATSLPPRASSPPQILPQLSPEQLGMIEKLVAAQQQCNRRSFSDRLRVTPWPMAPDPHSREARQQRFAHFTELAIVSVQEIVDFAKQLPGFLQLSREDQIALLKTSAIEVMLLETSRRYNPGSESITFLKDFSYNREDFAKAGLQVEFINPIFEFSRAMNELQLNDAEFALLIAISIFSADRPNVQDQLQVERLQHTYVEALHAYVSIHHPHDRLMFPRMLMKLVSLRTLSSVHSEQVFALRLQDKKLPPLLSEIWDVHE
Sequence of X-box-binding protein 1 (Homo sapiens) (P17861 whole entry, looked up): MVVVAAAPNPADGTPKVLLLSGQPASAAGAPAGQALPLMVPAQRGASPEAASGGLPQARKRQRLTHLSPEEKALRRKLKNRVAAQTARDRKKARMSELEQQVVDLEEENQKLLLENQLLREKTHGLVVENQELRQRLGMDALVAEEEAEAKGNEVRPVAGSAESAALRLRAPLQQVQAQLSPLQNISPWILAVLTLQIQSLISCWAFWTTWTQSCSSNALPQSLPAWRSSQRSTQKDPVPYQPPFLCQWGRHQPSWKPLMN
Sequence of Oxysterols receptor LXR-beta (Homo sapiens) (P55055 whole entry, looked up, the tested form may be a part): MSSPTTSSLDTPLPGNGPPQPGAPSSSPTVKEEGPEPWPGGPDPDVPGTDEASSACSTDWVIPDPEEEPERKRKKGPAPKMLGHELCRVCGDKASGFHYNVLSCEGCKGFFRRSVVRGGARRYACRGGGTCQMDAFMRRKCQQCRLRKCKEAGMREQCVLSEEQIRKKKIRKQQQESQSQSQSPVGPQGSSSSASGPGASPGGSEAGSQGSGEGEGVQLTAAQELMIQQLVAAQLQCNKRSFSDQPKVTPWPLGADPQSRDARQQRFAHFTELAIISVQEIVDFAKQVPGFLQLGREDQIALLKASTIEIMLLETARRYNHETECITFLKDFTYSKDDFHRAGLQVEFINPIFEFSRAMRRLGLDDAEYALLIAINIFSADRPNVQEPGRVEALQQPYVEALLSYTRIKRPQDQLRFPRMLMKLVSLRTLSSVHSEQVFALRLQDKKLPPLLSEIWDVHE
Sequence of Steroid hormone receptor ERR1 (Homo sapiens) (P11474 whole entry, looked up, the tested form may be a part): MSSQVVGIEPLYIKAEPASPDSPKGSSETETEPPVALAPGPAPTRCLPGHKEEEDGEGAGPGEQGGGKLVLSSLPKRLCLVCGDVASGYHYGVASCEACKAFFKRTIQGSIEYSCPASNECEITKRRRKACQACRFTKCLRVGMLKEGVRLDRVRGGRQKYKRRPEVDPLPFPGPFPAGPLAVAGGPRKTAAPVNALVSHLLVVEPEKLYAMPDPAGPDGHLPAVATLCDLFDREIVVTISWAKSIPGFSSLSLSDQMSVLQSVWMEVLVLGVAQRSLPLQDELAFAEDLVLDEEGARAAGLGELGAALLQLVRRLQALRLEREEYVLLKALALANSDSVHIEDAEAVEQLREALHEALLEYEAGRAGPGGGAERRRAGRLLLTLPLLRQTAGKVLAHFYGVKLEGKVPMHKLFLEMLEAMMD

In the case of `CCCCCCCCCCCCN1CCCCCC1=O`, the compound was called inactive in assay [1], in assay [2], in [3], in assay [4], in assay [6] and in [7]. The compound was called inactive in assay [8], in [9], in assay [10], in assay [11] and in assay [12]. In [5], the concentration at half-maximal activity (AC50) is 14.5 µM (active).
In the case of `CN(C)CCOC(C)(c1ccccc1)c1ccccn1` (centres undefined), the outcome in assay [1], in assay [2], in assay [3], in assay [4], in [13] and in assay [14] was inactive. Further, the call in assay [15], in [7], in assay [8], in [16], in assay [10] and in [17] was inactive. The call in assay [11] and in assay [12] was inactive.
With `O=[N+]([O-])c1cccc(Cl)c1`, the call in assay [1], in assay [2], in [3], in [18], in [19] and in assay [5] was inactive. For the same compound, the compound was classed as inactive in assay [10], in [11] and in assay [12].
Turning to `C[Si]1(C)O[Si](C)(C)O[Si](C)(C)O1`, the compound was classed as inactive in [1], in assay [2], in assay [3], in assay [19], in assay [5] and in assay [13]. Moreover, the compound was classed as inactive in [14], in assay [15], in assay [7], in assay [20] and in assay [12].
Regarding `CC(C)=CCCC(C)CC(=O)O` (centres undefined), the outcome in [1], in [2], in assay [3], in assay [4], in assay [5] and in [8] was inactive. Moreover, the call in assay [16], in [9], in assay [10], in assay [20], in assay [11] and in assay [12] was inactive.
As for `C=CCCC(=O)/C=C/C1C(C)=CCCC1(C)C` (centres undefined), the result in assay [1], in assay [2], in assay [4], in [5], in [6] and in assay [16] was inactive. Also, the compound was called inactive in assay [10], in assay [20], in assay [11] and in assay [12]. The AC50 in assay [3] is 2.44 µM (active).

As usually defined, the AC50 is the concentration giving half of the maximal activity seen.
